High-throughput results (PubChem)
Compounds with a hit are over-represented: about 11% of the library has one in this group of screens.
IL1B secr inh = blocks inflammasome-driven IL-1 beta release. THP-1 LPS/ATP IL-1B secretion, AlphaLISA, 16 h; hits give low values. activity change, % at 57.5 µM. 360,000 compounds, 4.7% hits. AID 743279; in the data active means activity change below about -50%; inconclusive means mostly about -30% to -49%
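THP-1 cells pretreated 1 hr with compounds (up to 57.5 uM final), then stimulated with LPS (250 ng/mL final) plus ATP (1.25 mM final); secreted IL-1B measured by AlphaLISA after 16 hr, decreased signal indicating inhibition.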
MCF10A rereplic = inducers of DNA re-replication in MCF 10A breast cells. MCF 10A DNA re-replication, Hoechst nuclear intensity, 48 h. 350,000 compounds, 2.9% hits. Potency, µM (highest dose often 46.1 µM), usual class: activators. AID 624296; further: nearly all actives have a fitted effect of over 50% in size
SW480 rerep = induces DNA re-replication in SW480 colon adenocarcinoma cells; SW480 DNA re-replication, Hoechst DNA content imaging, 48 h; Potency, µM (doses to about 46.1 µM), usual class: activators; 340,000 compounds, 1.8% hits; AID 624297; further: nearly all actives have a fitted effect of over 55% in size
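Compounds, transferred as 23 nL by pin tool, were incubated with cells for 48 hr; DNA content per nucleus was then quantified by Hoechst staining and fluorescence plate imaging.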
VP16 counter = Gal4-VP16 reporter inhibition counter-screen | Drosophila S2 Gal4-VP16 UAS-luciferase, luminescence, 20 h | Potency, µM (doses to about 53.6 µM), hits mostly inhibitors | 310,000 compounds, 3.5% hits;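 further: Gal4-VP16 expression switched on by copper sulfate through the metallothionein promoter; nearly all actives have a fitted effect of over 50% in size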
RORg inh = inhibitors of mouse ROR gamma transcriptional activity; P51450; Drosophila S2 Gal4-RORgamma UAS-luciferase reporter, 20 h; Potency, µM (highest dose often 53.6 µM), actives largely listed as inhibitors; 310,000 compounds, 5.4% hits; AID 2551; further: nearly all actives have a fitted effect of over 60% in size
Target sequence (P51450 whole entry, looked up, the tested form may be a part): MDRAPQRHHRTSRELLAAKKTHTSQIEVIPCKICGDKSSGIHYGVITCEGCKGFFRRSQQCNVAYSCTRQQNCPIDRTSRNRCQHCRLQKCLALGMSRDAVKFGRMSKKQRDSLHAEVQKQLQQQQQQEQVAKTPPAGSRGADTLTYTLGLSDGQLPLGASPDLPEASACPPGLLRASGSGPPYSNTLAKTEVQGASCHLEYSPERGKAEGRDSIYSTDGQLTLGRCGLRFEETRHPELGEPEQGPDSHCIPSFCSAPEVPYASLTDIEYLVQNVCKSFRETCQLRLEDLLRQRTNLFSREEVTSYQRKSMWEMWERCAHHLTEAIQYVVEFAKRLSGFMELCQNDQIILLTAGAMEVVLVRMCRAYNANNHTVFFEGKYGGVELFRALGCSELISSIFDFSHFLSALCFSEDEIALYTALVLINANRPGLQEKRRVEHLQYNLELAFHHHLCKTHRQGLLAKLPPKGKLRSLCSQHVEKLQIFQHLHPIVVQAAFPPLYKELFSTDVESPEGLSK
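Read-out: Photinus luciferase luminescence; inhibitors lower reporter signal. Insect Schneider cells with Gal4-ROR gamma fusion under metallothionein promoter, UAS reporter; 700 uM final copper sulfate induction, 20 hr, ambient temperature.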
Numbers stand for hits; 0 = inactive; ? = inconclusive; - = no result given; [ ] = remark or other dose. Unless noted, the call rests on the fitted dose curve; in most records, active means well fitted curve in the direction sought with a large enough effect; inconclusive means small, poorly fitted or top-dose-only effect, or another doubt; inactive means no such curve, though single readings can be large; an effect the other way counts as inactive or inconclusive.

SMILES	IL1B secr inh	MCF10A rereplic	SW480 rerep	VP16 counter	RORg inh
CCOc1cc(N2CCOCC2)c(OCC)cc1NC(=O)COc1ccccc1[N+](=O)[O-]	-80	0	0	0	0
C=C(C[C@]1(C(=O)OC)CC2(CC=C(C)C)C(=O)C(C(=O)CC(C)C)=C(O)C(CC=C(C)C)(C1)C2=O)C(=O)OC (some centres not stated)	-	-	-	0	0
COC(=O)C1C2OC(C(Br)C2Br)C1C(=O)OC (configuration not stated)	0	-	-	-	-
COc1ccc(S(=O)(=O)N2CCOCC2)cc1Cl	0	0	0	0	0
CCOc1ccc(NC(=O)CSC2=NCCN2)cc1	0	0	0	0	0
Cn1ccnc1C1CCCCN1Cc1nc(Cc2cccc(C(F)(F)F)c2)no1 (configuration not stated)	0	?	0	?	7.08µM
CCN(C(=O)CSc1nncn1-c1ccccc1)C1CCS(=O)(=O)C1 (configuration not stated)	0	0	0	-	-
CCn1c(-c2ccc(OC)c(OC)c2)n[nH]c1=S	0	0	0	0	11µM
NS(=O)(=O)c1ccc(NC(=O)Nc2ccc(C(F)(F)F)cc2)cc1	-58	?	0	0	0
C=C(C)COc1ccc(-c2n[nH]c(C)c2-c2ccc(Br)cc2)c(O)c1	-92	0	0	4.5µM	3.2µM
COc1ccccc1/C=N\NC(=O)c1c(C)nc2ccc(Cl)cn12	0	0	0	?	?
CNC(=O)[C@]1(C(F)(F)F)C[C@H](CCC2CCCCC2)CCCO1	-	-	-	0	0
Cc1ccccc1-n1c(N)cc(=O)[nH]c1=S	0	0	0	0	0
CC(=O)OCC(NC(=O)C(Cc1ccccc1)NC(=O)OC(C)(C)C)C1OC(n2cc(F)c(=O)[nH]c2=O)C(OC(C)=O)C1OC(C)=O (configuration not stated)	-	-	-	0	0
N#CC1=C2SCN(c3ccccc3)CN2C(=O)CC1c1c(Cl)cccc1Cl (configuration not stated)	0	0	0	?	15.8µM
CC(=O)N1N=C(c2ccccc2)OC1c1ccc([N+](=O)[O-])s1 (configuration not stated)	-102	?	0	?	13µM
COc1ccc(C(=O)N2c3ccccc3CC2C)cc1OC (configuration not stated)	0	?	0	0	0
COc1ccc(C(C)C)cc1-c1cncc(NC(C)=O)n1	-95.7	-	-	-	-
O/N=C(\Cn1ccnc1)c1ccccc1	0	0	0[1.84 µM]	-	-
CCc1nc2c(OCCC3CCCCC3)cccn2c1N(C=O)Cc1ccccc1	0	-	-	-	-
ClCCl	-	-	-	0	0
CC(C)CC1C(=O)N(Cc2cn(Cc3ccco3)nn2)CCS(=O)(=O)N1Cc1ccc(-c2cccc(N(C)C)c2)cc1 (configuration not stated)	0	-	-	-	-
CN(CC(=O)Nc1ccc(Cl)c(C(F)(F)F)c1)C(=O)C1(c2ccccc2)CC1	-56.7	?	?	-	-
O=C(N=C1SC2CS(=O)(=O)CC2N1c1ccc(F)cc1)C1CC1 (configuration not stated)	0	0	0	0	0
CC(C)=CCC/C(C)=C/CO/N=C1/C[C@@H](O)[C@@H](O)[C@@H]2[C@@H]3C(=O)N(C[C@@H]4CCCO4)C(=O)[C@H]3CC[C@@H]12	-	-	-	0[10 µM]	0[10 µM]
SMILES	IL1B secr inh	MCF10A rereplic	SW480 rerep	VP16 counter	RORg inh
CCOc1ccc(C(=O)Nc2nnc(NC(=S)Nc3ccccc3)s2)cc1	0	0	0	1.6µM	0.35µM
O=C(NCC1CCN(c2ccc(S(=O)(=O)N3CCOCC3)cc2)CC1)Nc1ccccc1	0	?	0	0	0
CC(C)CN1CCN(Cc2cnc(-c3ccc(Cl)cc3)nc2)CC1CCO (configuration not stated)	0	0	0	0	0
CCCCn1c(NS(=O)(=O)c2ccccc2)c(S(=O)(=O)c2ccc(C)cc2)c2nc3ccccc3nc21	0	?	13µM	0	0
N/C(=N\NS(=O)(=O)c1ccccc1Cl)c1ccccn1	0	0	0	-	-
CS(=O)(=O)c1nc(-c2cccs2)cc(C(F)(F)F)n1	-	-	-	4.47µM	2µM
Cc1ccc(CNc2nc(NCc3ccccc3)nc3ccsc23)c(C)c1	-88.3	-	-	-	-
Cc1ccc(-c2ccc(SCC(=O)c3ccccc3)nn2)cc1	0	?	0	0	0
CC(=O)O[C@H](C(=O)O[C@@H]1C[C@@H](CCC[C@H]2O[C@H](C(=O)OC(C)C)CC[C@@H]2C)O[C@@H](CC#N)C1)c1ccccc1	-	-	-	0	0
O=C(Nc1ccccc1Cl)c1ccc(-n2cccn2)c([N+](=O)[O-])c1	-83	0	?	0	0
Cc1ccccc1N=Nc1c(O)[nH]c2ccccc12	0	0	0	-	-
COc1ccccc1NC(c1cccnc1)c1ccc2cccnc2c1O (configuration not stated)	0	?	?	?	11µM
COc1ccc(CC(=O)Nc2ccccc2N2CCCC2)cc1	0	0	?	0	0
O=C(Nc1ccc(N2CCCCC2)cc1)c1ccccc1	?	0	0	?	3.5µM
O=C(NCC1CCCCC1)c1ccc2nc([C@@H]3O[C@H](CO)[C@@H](O)[C@H]3O)[nH]c2c1	0	-	-	-	-
CCCCNC(=O)C1c2ccccc2OCC(=O)N1CCOC (configuration not stated)	0	-	-	-	-
CC1CCc2c(sc3ncnc(SCC(=O)N4CCN(C(=O)c5ccco5)CC4)c23)C1 (configuration not stated)	-	-	-	0	0
CCOc1ncnc2c1sc1nc(C)cc(C)c12	0	0	0	0	0
CCc1ccc(C(=O)NC(=S)Nc2ccc3c(c2)OCCO3)cc1	0	?	0	7.1µM	7.1µM
CCOC(=O)c1ccccc1NC(=O)COC(=O)C(CC(C)C)NC(N)=O (configuration not stated)	0	0.92µM	0	0	0
COc1ccccc1-n1c(=O)c2c3c(sc2n2c(=S)[nH]nc12)CCC3	0	0	0	0	13µM
COc1cc2oc3cc(C#Cc4ccc(N)cc4)ccc3c(=O)c2cc1OC	-61	9.2µM	9.2µM	-	-
O=C(NC(=S)Nc1ccc2c(c1)OCCO2)c1ccc(F)cc1Cl	?	0	0	?	11µM
CC1(c2nnc(-c3ccccc3)o2)CC(c2ccc(Cl)cc2)=NO1 (configuration not stated)	0	0	0	0	0
COc1ccc(Cl)cc1S(=O)(=O)N1CCN=C1C	0	0	?	0	0
COC(=O)C1(C(=O)OC)c2ccccc2N(S(=O)(=O)c2ccc(C)cc2)C1CC(C)=O (configuration not stated)	0	-	-	-	-
Cn1c(=O)[nH]c(N)c(Br)c1=O	0	0	0	-	-
